Results: PubChem BioAssay AID1159580 (chemical genetic matrix, 2015)
The campaign covered roughly 5,500 compounds. About 2,000 (36%) were called active. Inconclusive results (about 18%) are left out. Rule as the data show it: active = normalized growth mostly below about 0.91 (no sharp cut-off); inconclusive = no clear call, values can overlap the other calls; inactive = mostly above about 0.92. The list shows a part of the results.

Test: chemical genetic growth profiling, strain panel (AID 1159580);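 also: tested at 20 µM; growth read once vehicle control cultures reached saturation at 30 °C; 1 = growth at the plate median or of vehicle wells; lower values mean less growth of the strain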
Conditions: S. cerevisiae deletion strains, growth OD
[1] = locus YAL013W, strain DEP1, hits give low values
[2] = locus YAL040C, strain CLN3, hits give low values
[3] = locus YCL061C, strain MRC1 (second series), hits give low values
[4] = locus YDR150W, strain NUM1, hits give low values
[5] = locus YDR363W, strain ESC2, hits give low values
[6] = locus YER002W, strain NOP16, hits give low values
[7] = locus YJR075W, strain HOC1, hits give low values
[8] = locus YMR307W, strain GAS1, hits give low values
[9] = locus YNL175C, strain NOP13, hits give low values
[10] = locus YNL197C, strain WHI3, hits give low values
[11] = locus YNL224C, strain SQS1, hits give low values
[12] = locus YOR083W, strain WHI5 (second series), hits give low values

Measured: normalized growth

CC(=O)[C@@]1(O)CC[C@H]2[C@@H]3CCC4=CC(=O)CC[C@]4(C)[C@H]3CC[C@@]21C
inactive: [1] 0.961 | [2] 0.947 | [3] 0.985 | [4] 1 | [5] 0.996 | [6] 0.967 | locus YGR078C, strain PAC10, hits give low values 0.975 | locus YGR229C, strain SMI1, hits give low values 1.01 | [7] 0.984 | [8] 0.979 | [9] 0.97 | [10] 0.966 | [11] 0.957 | [12] 1.03

C[C@]12CCC(=O)C=C1CC[C@@H]1[C@@H]2CC[C@@]2(C)[C@H]1CC[C@]2(O)C(=O)CO
inactive: [1] 1.02 | [2] 1 | [3] 0.994 | [4] 0.994 | [5] 0.948 | [6] 0.98 | [7] 1 | [8] 1.01 | locus YNL153C, strain GIM3, hits give low values 0.938 | [9] 0.969 | [10] 0.975 | [11] 0.992 | [12] 0.966 | locus YPL241C, strain CIN2, hits give low values 1
